# Test results reported in the supplement of paper PMC4466140.
# Key:
# Experiment in all cases: SPOT peptide array binding signal intensity (averaged, normalized) (arbitrary units (background-subtracted, floor 0; scale differs between SH3 domains)); higher = stronger binding of the SH3 domain to the peptide
# SpBzz1-D2 = target: SpBzz1-D2
# Method in brief: (§1)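 Binding signal refers to normalized, background-subtracted spot intensity averaged over replicates, expressed in arbitrary units that differ between domains. GST-fused SH3 domains from four yeast species were incubated at 10 μg/ml overnight at 4°C on cellulose membranes of synthetic 15-mer peptides with cysteines replaced by serines. Bound protein was detected with anti-GST antibody, an HRP anti-mouse secondary and luminol, and quantified with Genespotter.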
# SpCyk3 = target: SpCyk3
# Method in brief: as §1
# SpHof1 = target: SpHof1
# Method in brief: as §1
# SpHof1-2 = target: SpHof1-2
# Method in brief: as §1
# SpHof1-3 = target: SpHof1-3
# Method in brief: as §1
# SpHse1 = target: SpHse1
# Method in brief: as §1
# SpLsb1 = target: SpLsb1
# Method in brief: as §1
# SpLsb4 = target: SpLsb4
# Method in brief: as §1
# SpMyo1 = target: SpMyo1
# Method in brief: as §1
# SpNbp2 = target: SpNbp2
# Method in brief: as §1
# SpPex13 = target: SpPex13
# Method in brief: as §1
# SpRvs167 = target: SpRvs167
# Method in brief: as §1
# SpSla1-D1-D2 = target: SpSla1-D1-D2
# Method in brief: as §1
# SpSla1-D3 = target: SpSla1-D3
# Method in brief: as §1
# AgAbp1 = target: AgAbp1
# Method in brief: as §1
# AgBbc1 = target: AgBbc1
# Method in brief: as §1
# AgBem1-D1 = target: AgBem1-D1
# Method in brief: as §1
# AgBzz1-D1 = target: AgBzz1-D1
# Method in brief: as §1
# AgBzz1-D2 = target: AgBzz1-D2
# Method in brief: as §1
# AgCyk3 = target: AgCyk3
# Method in brief: as §1
# AgFus1 = target: AgFus1
# Method in brief: as §1
# AgHof1 = target: AgHof1
# Method in brief: as §1
# AgHse1 = target: AgHse1
# Method in brief: as §1
# AgLsb1 = target: AgLsb1
# Method in brief: as §1
# AgLsb4 = target: AgLsb4
# Method in brief: as §1
# AgMyo5 = target: AgMyo5
# Method in brief: as §1
# AgNbp2 = target: AgNbp2
# Method in brief: as §1
# AgRvs167 = target: AgRvs167
# Method in brief: as §1
# AgSho1 = target: AgSho1
# Method in brief: as §1
# AgSla1-D1-D2 = target: AgSla1-D1-D2
# Method in brief: as §1
# AgSla1-D3 = target: AgSla1-D3
# Method in brief: as §1
# CaAbp1-D1 = target: CaAbp1-D1
# Method in brief: as §1
# CaAbp1-D2 = target: CaAbp1-D2
# Method in brief: as §1
# CaBbc1 = target: CaBbc1
# Method in brief: as §1
# CaBem1-D1 = target: CaBem1-D1
# Method in brief: as §1
# CaBzz1-D1 = target: CaBzz1-D1
# Method in brief: as §1
# CaBzz1-D2 = target: CaBzz1-D2
# Method in brief: as §1
# CaCyk3 = target: CaCyk3
# Method in brief: as §1
# CaFus1 = target: CaFus1
# Method in brief: as §1
# CaHof1 = target: CaHof1
# Method in brief: as §1
# CaHse1 = target: CaHse1
# Method in brief: as §1
# CaLsb1 = target: CaLsb1
# Method in brief: as §1
# CaLsb4 = target: CaLsb4
# Method in brief: as §1
# CaMyo5 = target: CaMyo5
# Method in brief: as §1
binder,measurement,setting,value
RKNRAPPQRPRFNRE,SPOT peptide array binding signal intensity,SpBzz1-D2,23
same,SPOT peptide array binding signal intensity,SpCyk3,9.5
same,SPOT peptide array binding signal intensity,SpHof1,200
same,SPOT peptide array binding signal intensity,SpHof1-2,13.5
same,SPOT peptide array binding signal intensity,SpHof1-3,286
same,SPOT peptide array binding signal intensity,SpHse1,253
same,SPOT peptide array binding signal intensity,SpLsb1,190
same,SPOT peptide array binding signal intensity,SpLsb4,707
same,SPOT peptide array binding signal intensity,SpMyo1,14
same,SPOT peptide array binding signal intensity,SpNbp2,307
same,SPOT peptide array binding signal intensity,SpPex13,32
same,SPOT peptide array binding signal intensity,SpRvs167,67.8
same,SPOT peptide array binding signal intensity,SpSla1-D1-D2,48
same,SPOT peptide array binding signal intensity,SpSla1-D3,7
LFMKGTPEFPKSGFS,SPOT peptide array binding signal intensity,AgAbp1,≤ 0
same,SPOT peptide array binding signal intensity,AgBbc1,12.5
same,SPOT peptide array binding signal intensity,AgBem1-D1,224
same,SPOT peptide array binding signal intensity,AgBzz1-D1,8.5
same,SPOT peptide array binding signal intensity,AgBzz1-D2,7
same,SPOT peptide array binding signal intensity,AgCyk3,≤ 0
same,SPOT peptide array binding signal intensity,AgFus1,479
same,SPOT peptide array binding signal intensity,AgHof1,7
same,SPOT peptide array binding signal intensity,AgHse1,104
same,SPOT peptide array binding signal intensity,AgLsb1,≤ 0
same,SPOT peptide array binding signal intensity,AgLsb4,5
same,SPOT peptide array binding signal intensity,AgMyo5,5
same,SPOT peptide array binding signal intensity,AgNbp2,208
same,SPOT peptide array binding signal intensity,AgRvs167,0.667
same,SPOT peptide array binding signal intensity,AgSho1,248
same,SPOT peptide array binding signal intensity,AgSla1-D1-D2,4
same,SPOT peptide array binding signal intensity,AgSla1-D3,5
same,SPOT peptide array binding signal intensity,CaAbp1-D1,291
same,SPOT peptide array binding signal intensity,CaAbp1-D2,224
same,SPOT peptide array binding signal intensity,CaBbc1,40.5
same,SPOT peptide array binding signal intensity,CaBem1-D1,272
same,SPOT peptide array binding signal intensity,CaBzz1-D1,182
same,SPOT peptide array binding signal intensity,CaBzz1-D2,58.8
same,SPOT peptide array binding signal intensity,CaCyk3,7.5
same,SPOT peptide array binding signal intensity,CaFus1,914
same,SPOT peptide array binding signal intensity,CaHof1,≤ 0
same,SPOT peptide array binding signal intensity,CaHse1,113
same,SPOT peptide array binding signal intensity,CaLsb1,3.5
same,SPOT peptide array binding signal intensity,CaLsb4,196
same,SPOT peptide array binding signal intensity,CaMyo5,40.2
